For two molecules, inhibition results are on record in PubChem BioAssay AID504437 (Emory University Molecular Libraries Screening Center, 2011).

Broadly, the inhibition is the change of the read-out against control, counted positive when it falls.

About 940 (45%) of roughly 2,100 compounds were called active.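 The calls were made as follows: active = mean of three repeat readings of reporter signal inhibition above a set limit (cut at about 70% in these data); inactive = the rest.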 The set was probably picked from earlier hits. Only a selection was taken, and actives are over-represented in it overall.

The test is described as follows: retest of CHOP induction inhibitors, confirmation, cell-based (AID 504437).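 Also: 0% = tunicamycin plus vehicle and 100% = wells lacking tunicamycin.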 Particulars: CHO-CHOP promoter luciferase reporter, tunicamycin-induced, luminescence; at 10 µM; hits give high values. A general note: A reporter such as luciferase makes a cellular process visible.
With `O=C(CSC1c2ccccc2-c2ccccc21)N/N=C/c1ccccc1`, the inhibition was 70.5% (active).

For `CCCCCCN=C(CC)c1c(O)n(CCCC)c(=O)[nH]c1=O`, the inhibition is 118% (active).
